IDE exosite FP – exo-site inhibitors of human insulin-degrading enzyme. purified IDE, FL-6b probe fluorescence polarization; hits give low values. z-score at 20 µM. 6.3% of 17,000 active. AID 1259349;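 active = z-score of -3 or lower, meaning strong loss of probe binding signal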;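 note: His-tagged human IDE residues 42-1019 made in E. coli with 30 nM FL-6b probe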
Target sequence (P14735 42-1019 limits assumed): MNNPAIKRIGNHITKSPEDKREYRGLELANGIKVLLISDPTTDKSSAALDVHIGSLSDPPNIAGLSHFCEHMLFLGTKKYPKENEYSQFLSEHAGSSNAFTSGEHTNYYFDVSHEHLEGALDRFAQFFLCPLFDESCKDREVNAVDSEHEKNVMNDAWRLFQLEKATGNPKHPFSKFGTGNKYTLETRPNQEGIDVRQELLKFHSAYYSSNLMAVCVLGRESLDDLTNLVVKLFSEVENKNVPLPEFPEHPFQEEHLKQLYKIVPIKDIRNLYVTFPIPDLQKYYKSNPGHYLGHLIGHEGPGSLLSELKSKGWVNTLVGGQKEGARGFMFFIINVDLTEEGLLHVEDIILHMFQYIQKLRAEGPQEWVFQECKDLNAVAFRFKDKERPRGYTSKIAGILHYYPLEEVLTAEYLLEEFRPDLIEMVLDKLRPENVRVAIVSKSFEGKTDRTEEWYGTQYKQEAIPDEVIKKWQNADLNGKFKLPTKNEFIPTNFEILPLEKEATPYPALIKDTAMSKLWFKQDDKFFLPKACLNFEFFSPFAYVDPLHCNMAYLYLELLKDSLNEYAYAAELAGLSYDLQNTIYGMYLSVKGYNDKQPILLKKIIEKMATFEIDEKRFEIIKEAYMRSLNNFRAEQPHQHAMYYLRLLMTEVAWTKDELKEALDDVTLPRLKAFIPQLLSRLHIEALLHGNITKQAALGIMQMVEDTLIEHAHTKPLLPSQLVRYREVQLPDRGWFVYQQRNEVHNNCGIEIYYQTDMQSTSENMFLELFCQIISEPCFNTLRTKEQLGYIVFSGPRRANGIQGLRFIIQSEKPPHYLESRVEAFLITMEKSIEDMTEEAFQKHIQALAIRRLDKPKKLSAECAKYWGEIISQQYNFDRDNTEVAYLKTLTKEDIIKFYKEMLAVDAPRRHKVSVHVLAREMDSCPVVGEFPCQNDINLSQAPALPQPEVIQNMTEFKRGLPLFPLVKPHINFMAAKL
An asterisk follows results filed as active. The full list was thinned out, with hits kept by preference.

SMILES	IDE exosite FP
O=C(CC1CC1)N1CC2(C1)[C@@H](c1ccccc1)[C@@H](CO)N2Cc1ccccn1	0.787
COCC(=O)N1CC(=O)N2[C@H](CO)[C@H](c3ccc(C#CCc4ccccc4)cc3)[C@@H]2C1	-1.61
C[C@H](CO)N1C[C@H](C)[C@H](CN(C)S(=O)(=O)c2ccccc2F)Oc2ncc(/C=C/c3ccccc3)cc2C1=O	-1.73
Cc1cccc(-c2ccc([C@H]3[C@@H](CO)N4CCCCN(C(=O)c5ccc6c(c5)OCO6)C[C@@H]34)cc2)c1	3.04
O=C(CC1CC1)N1CC2(C1)[C@H](c1ccccc1)[C@@H](CO)N2Cc1ccccn1	1.37
Cc1ccc(-c2ccc([C@@H]3[C@H]4CN(C(=O)c5ccncc5)CCCCN4[C@H]3CO)cc2)cc1	-2.56
CCC(=O)N1CC[C@H]2[C@@H]1c1cc(C#Cc3ccccc3OC)ccc1N(C)[C@H]2CO	-1.07
O=C(c1ccncc1)N1CC2(C1)[C@@H](c1ccccc1)[C@@H](CO)N2CC1CC1	-0.475
COc1ccc(NC(=O)N2C[C@@H](O)COC[C@H]3O[C@H](CC(=O)NCc4ccncn4)CC[C@@H]32)cc1	-0.243
COc1cccc(-c2ccc([C@@H]3[C@H](CO)N4C(=O)CN(C(=O)C5CCC5)C[C@@H]34)cc2)c1	-10.5*
COc1cccc(-c2ccc3c(c2)[C@@H]2[C@@H](CCN2S(=O)(=O)c2ccccc2F)[C@@H](CO)N3)c1	1.66
CCC(=O)N1[C@H](CO)[C@@H](c2ccccc2)[C@@H]1CN(C)C(=O)CN1CCOCC1	-1.27
N#C[C@@H]1[C@@H](c2ccc(/C=C/c3ccccc3)cc2)[C@@H](CO)N1C(=O)Cc1ccccn1	-9.5*
COc1ccccc1C#Cc1ccc([C@H]2[C@H]3CN(CCC(F)(F)F)CCCCN3[C@H]2CO)cc1	-7.19*
CCC(=O)N1CC(=O)N2[C@@H](CO)[C@H](c3ccc(C#CCc4ccccc4)cc3)[C@@H]2C1	-3.78*
N#Cc1ccc(-c2ccc(C3[C@H]4CNC[C@@H]3N4S(=O)(=O)c3ccc(-c4ccccc4)cc3)cc2)cc1 (some centres not stated)	2.02
OC[C@H]1[C@H](c2ccc(C#Cc3ccccc3)cc2)[C@@H]2CN(Cc3cncnc3)CCCCN12	-4.48*
N#C[C@@H]1[C@@H](c2ccc(-c3ccccc3F)cc2)[C@H](CO)N1C(=O)C1CC1	-3.11*
N#C[C@@H]1[C@H](c2ccc(-c3ccccc3)cc2)[C@H](CO)N1C(=O)Cc1ccccc1	2
CN(C)C(=O)c1cccc(-c2ccc([C@H]3[C@@H](CO)N4C(=O)CN(C(=O)C5CCC5)C[C@@H]34)cc2)c1	1.54
O=C(NC1CCCCC1)N1[C@@H]2CNC[C@H]1C2c1ccc(-c2ccccc2F)cc1 (some centres not stated)	-0.0845
COc1ccc(-c2ccc([C@@H]3[C@H](CO)N4CCCCN(C(=O)NC(C)C)C[C@@H]34)cc2)cc1	-5.58*
O=C(C1CCCCC1)N1CC(=O)N2[C@@H](CO)[C@H](c3ccc(-c4ccccc4F)cc3)[C@@H]2C1	-1.21
COc1ccc(CNC(=O)C[C@@H]2CC[C@@H](NC(=O)CN(C)C)[C@@H](CO)O2)cc1	1.05
COc1ccc2c3c(n(C)c2c1)[C@H](CO)N(C(C)=O)CC31CCN(C(=O)c2cnccn2)CC1	-1.57
SMILES	IDE exosite FP
COc1cccc(NC(=O)N[C@@H]2CC[C@H](CC(=O)N3CCN(C)CC3)O[C@@H]2CO)c1	-0.96
CC(=O)N1CCCCN2[C@H](CO)[C@H](c3ccc(-c4ccccc4)cc3)[C@H]2C1	-1.48
COc1cccc(S(=O)(=O)N2CCCCN3[C@H](CO)[C@@H](c4ccc(-c5cncnc5)cc4)[C@@H]3C2)c1	-0.616
C[C@@H]1CCCCO[C@H](CN(C)S(C)(=O)=O)[C@H](C)CN([C@@H](C)CO)C(=O)c2cc(NC(=O)NC3CCCCC3)ccc2O1	1.26
CS(=O)(=O)N1CCCCN2[C@H](C1)[C@H](c1ccc(C3=CCCC3)cc1)[C@@H]2CO	2.96
COCC(=O)Nc1ccc2c(c1)[C@H]1C[C@H](CC(=O)N[C@@H](C)c3ccccc3)O[C@H](CO)[C@H]1O2	-1.14
O=C(c1ccc(F)cc1)N1CC(=O)N2[C@H](CO)[C@@H](c3ccc(C#CC4CCCCC4)cc3)[C@@H]2C1	0.268
COCC(=O)N1CCC2(CC1)CN(Cc1cc(F)ccc1F)[C@H](CO)c1c2c2ccc(OC)cc2n1C	-4.02*
O=C(C1CC1)N1CC(=O)N2[C@H](CO)[C@H](c3ccc(-c4ccccc4F)cc3)[C@@H]2C1	1.2
O=C(Nc1ccccc1F)N1[C@@H]2CNC[C@H]1C2c1ccc(-c2ccncc2)cc1 (some centres not stated)	1.78
N#C[C@@H]1[C@@H](c2ccc(C#Cc3cccnc3)cc2)[C@@H](CO)N1C(=O)C1CCC1	3.68
C[C@H](O)C#Cc1ccc([C@H]2[C@H]3CN(C(=O)c4ccncc4)CCCCN3[C@H]2CO)cc1	-0.896
O=C(Nc1ccccc1)N1CCCCN2[C@@H](CO)[C@H](c3ccc(C#Cc4ccccc4)cc3)[C@@H]2C1	-2.98
CCCC#Cc1ccc([C@H]2[C@@H](CO)N3CCCCN(S(C)(=O)=O)C[C@@H]23)cc1	1.36
